Data: publication PMC5540273 (PLoS ONE, 2017)

tested on: T1, ASK1; details: concentration: 1 μM, replicates: in singlicate; n = 1
T1 construct: gene MAP3K5
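Further: KINOMEscan kinase panel screen.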

Compound	%Inh [%]
N#Cc1ccc(Oc2ccc(Nc3ncnc4cc[nH]c34)cc2Cl)cc1	18
Cc1cc(N2CCC(NS(=O)(=O)c3ccc(F)cc3)CC2)nc(Nc2cccc(C#N)c2)n1.O=C(O)C(F)(F)F [GSK1653537]	0
O=C(NCCCN1CCCC1=O)c1cnc(NCc2cc(Cl)ccc2Cl)nc1NC1CCNCC1	0
c1ccc(-c2ccc3c(-c4ccnc(Nc5ccc6c(c5)OCCO6)n4)cnn3n2)cc1 [GW818941]	7
CNc1nccc(-c2c(-c3ccc(F)cc3)ncn2CCCN2CCOCC2)n1 [SB-222516]	9
C[C@@H]1CCN(C(=O)CO)C[C@@H]1N(C)c1ncnc2[nH]ccc12	0
Cn1ccc2ncnc(Oc3ccc(NC(=O)Nc4cccnc4)c(Cl)c3)c21	5
O=C(c1ccc(-c2cc(-c3c[nH]nc3-c3ccccn3)ccn2)cc1)N1CCCC1 [GW792479]	4
O=C(Nc1n[nH]c2nc(-c3ccco3)c(Br)cc12)c1ccc(CN2CCCC2)cc1.O=C(O)[C@H](O)[C@@H](O)C(=O)O [SB-742352]	0
Nc1n[nH]c2nnc(-c3ccccc3)cc12 [SB-517389]	61
Oc1ccc2ncnc(Nc3ccc(OCc4ccccc4)cc3)c2c1 [GI262866]	0
O=C(CCO)NCCn1ccc2ncnc(Nc3ccc(Oc4cccc(C(F)(F)F)c4)c(Cl)c3)c21	0
Nc1nc(-c2cccnc2)c(-c2ccnc3ccccc23)s1 [GW684083]	0
COc1ccc(Nc2nccc(N3CCC(NC(=O)c4cccc(NC(C)=O)c4)C3)n2)cc1 (stereo not drawn) [GSK1379732]	0
CC(=O)Nc1n[nH]c2ncc(-c3ccccc3)cc12 [SB-548492]	20
COc1ccc(Nc2nccc(N3CCC(NC(=O)Nc4ccc5c(c4)OCO5)C3)n2)cc1 (stereo not drawn) [GSK1379745]	9
CCCc1ccc(S(=O)(=O)NC2CCN(c3ccnc(Nc4ccc(OC)cc4)n3)C2)cc1 (stereo not drawn) [GSK1379737]	0
Nc1nccc2scc(-c3ccc4c(c3)CCN4C(=O)Cc3cc(F)ccc3F)c12 [GSK2587663]	6

Compound	%Inh [%]
CS(=O)(=O)CCNCc1nc(-c2ccc3ncnc(Nc4ccc(OCc5cccc(F)c5)c(Cl)c4)c3c2)cs1.Cl [GW583340]	11
COc1ccc(NC(=O)Nc2ccc(C)c(-c3ccc(C(=O)Nc4ccncc4)cc3)c2)cc1 [GSK1398475]	4
FC(F)(F)c1cc(Nc2nccc(-c3c(-c4ccc(Cl)cc4)nn4ncccc34)n2)ccc1Cl [GW829351]	0
Cl.Cl.c1ccc(-c2cc3ccncc3cc2OC2CCNCC2)cc1 [GSK1122999]	0
Nc1nc(-c2ccc3c(N)n[nH]c3c2)cc(N2CCCCC2)n1 [GSK2228768]	0
COc1cc2c(Nc3cccc(NC(=O)c4ccccc4)c3)ncnc2cc1OCCCN1CCOCC1 [GSK223810]	0
Clc1cccc(-c2nc(Nc3ccncc3)c3ccccc3n2)c1 [GW873004]	13
CSc1ccc(NC2=C(c3ccccc3Cl)C(=O)NC2=O)cc1 [SB-342411]	0
O=C(Nc1ccccc1F)NC1CCN(c2ccnc(Nc3ccc(F)cc3)n2)C1 (stereo not drawn) [GSK1379722]	8
Cc1ccc(NC(=O)c2cccc(C#N)c2)cc1-c1ccc(C(=O)Nc2ccncc2)cc1 [GSK1398463]	3
Nc1nc(-c2ccc3c(N)n[nH]c3c2)cc(N2CCC[C@@H](C(=O)Nc3ccccc3)C2)n1.O=C(O)C(F)(F)F.O=C(O)C(F)(F)F [GSK2288359]	1
CCc1nc(-c2cccc(C)c2)c(-c2ccnc(NC(=O)c3ccccc3)c2)s1	9
Cl.Fc1ccccc1COc1ccc(Nc2ncnc3ccc(-c4nnc(C(F)(F)F)o4)cc23)cc1Cl [GW424170]	0
Clc1cc(Nc2ncnc3cc[nH]c23)ccc1OCc1ccccn1	5
CC(C)N1CCC(n2cnc(-c3ccc(F)cc3)c2-c2ccnc(N)n2)CC1 [SB-223132]	1
COC(=O)c1cccc(NC(=O)NCCNc2ccnc(Nc3ccc(F)cc3)n2)c1 [GSK1379883]	0
Cc1ccc(C)c(NC(=O)NCCNc2ccnc(Nc3ccc(F)cc3)n2)c1 [GSK1379878]	0
CCC(CC)(CC)n1cnc2c(N)ncnc21 [SKF-97620]	2

tested on: T2, ASK2; details: concentration: 1 μM, replicates: in singlicate; n = 1
T2 construct: gene MAP3K6

Compound	%Inh [%]
N#Cc1ccc(Oc2ccc(Nc3ncnc4cc[nH]c34)cc2Cl)cc1	0
Cc1cc(N2CCC(NS(=O)(=O)c3ccc(F)cc3)CC2)nc(Nc2cccc(C#N)c2)n1.O=C(O)C(F)(F)F [GSK1653537]	3
O=C(NCCCN1CCCC1=O)c1cnc(NCc2cc(Cl)ccc2Cl)nc1NC1CCNCC1	0
c1ccc(-c2ccc3c(-c4ccnc(Nc5ccc6c(c5)OCCO6)n4)cnn3n2)cc1 [GW818941]	0
CNc1nccc(-c2c(-c3ccc(F)cc3)ncn2CCCN2CCOCC2)n1 [SB-222516]	12
C[C@@H]1CCN(C(=O)CO)C[C@@H]1N(C)c1ncnc2[nH]ccc12	0
Cn1ccc2ncnc(Oc3ccc(NC(=O)Nc4cccnc4)c(Cl)c3)c21	0
O=C(c1ccc(-c2cc(-c3c[nH]nc3-c3ccccn3)ccn2)cc1)N1CCCC1 [GW792479]	0
O=C(Nc1n[nH]c2nc(-c3ccco3)c(Br)cc12)c1ccc(CN2CCCC2)cc1.O=C(O)[C@H](O)[C@@H](O)C(=O)O [SB-742352]	0
Nc1n[nH]c2nnc(-c3ccccc3)cc12 [SB-517389]	0
Oc1ccc2ncnc(Nc3ccc(OCc4ccccc4)cc3)c2c1 [GI262866]	7
O=C(CCO)NCCn1ccc2ncnc(Nc3ccc(Oc4cccc(C(F)(F)F)c4)c(Cl)c3)c21	0
Nc1nc(-c2cccnc2)c(-c2ccnc3ccccc23)s1 [GW684083]	10
COc1ccc(Nc2nccc(N3CCC(NC(=O)c4cccc(NC(C)=O)c4)C3)n2)cc1 (stereo not drawn) [GSK1379732]	1
CC(=O)Nc1n[nH]c2ncc(-c3ccccc3)cc12 [SB-548492]	23
COc1ccc(Nc2nccc(N3CCC(NC(=O)Nc4ccc5c(c4)OCO5)C3)n2)cc1 (stereo not drawn) [GSK1379745]	5
CCCc1ccc(S(=O)(=O)NC2CCN(c3ccnc(Nc4ccc(OC)cc4)n3)C2)cc1 (stereo not drawn) [GSK1379737]	0
Nc1nccc2scc(-c3ccc4c(c3)CCN4C(=O)Cc3cc(F)ccc3F)c12 [GSK2587663]	13

Compound	%Inh [%]
CS(=O)(=O)CCNCc1nc(-c2ccc3ncnc(Nc4ccc(OCc5cccc(F)c5)c(Cl)c4)c3c2)cs1.Cl [GW583340]	0
COc1ccc(NC(=O)Nc2ccc(C)c(-c3ccc(C(=O)Nc4ccncc4)cc3)c2)cc1 [GSK1398475]	0
FC(F)(F)c1cc(Nc2nccc(-c3c(-c4ccc(Cl)cc4)nn4ncccc34)n2)ccc1Cl [GW829351]	0
Cl.Cl.c1ccc(-c2cc3ccncc3cc2OC2CCNCC2)cc1 [GSK1122999]	4
Nc1nc(-c2ccc3c(N)n[nH]c3c2)cc(N2CCCCC2)n1 [GSK2228768]	9
COc1cc2c(Nc3cccc(NC(=O)c4ccccc4)c3)ncnc2cc1OCCCN1CCOCC1 [GSK223810]	3
Clc1cccc(-c2nc(Nc3ccncc3)c3ccccc3n2)c1 [GW873004]	0
CSc1ccc(NC2=C(c3ccccc3Cl)C(=O)NC2=O)cc1 [SB-342411]	0
O=C(Nc1ccccc1F)NC1CCN(c2ccnc(Nc3ccc(F)cc3)n2)C1 (stereo not drawn) [GSK1379722]	16
Cc1ccc(NC(=O)c2cccc(C#N)c2)cc1-c1ccc(C(=O)Nc2ccncc2)cc1 [GSK1398463]	8
Nc1nc(-c2ccc3c(N)n[nH]c3c2)cc(N2CCC[C@@H](C(=O)Nc3ccccc3)C2)n1.O=C(O)C(F)(F)F.O=C(O)C(F)(F)F [GSK2288359]	0
CCc1nc(-c2cccc(C)c2)c(-c2ccnc(NC(=O)c3ccccc3)c2)s1	0
Cl.Fc1ccccc1COc1ccc(Nc2ncnc3ccc(-c4nnc(C(F)(F)F)o4)cc23)cc1Cl [GW424170]	0
Clc1cc(Nc2ncnc3cc[nH]c23)ccc1OCc1ccccn1	0
CC(C)N1CCC(n2cnc(-c3ccc(F)cc3)c2-c2ccnc(N)n2)CC1 [SB-223132]	0
COC(=O)c1cccc(NC(=O)NCCNc2ccnc(Nc3ccc(F)cc3)n2)c1 [GSK1379883]	0
Cc1ccc(C)c(NC(=O)NCCNc2ccnc(Nc3ccc(F)cc3)n2)c1 [GSK1379878]	0
CCC(CC)(CC)n1cnc2c(N)ncnc21 [SKF-97620]	26
